Read-out in assay [1]: C-C motif chemokine 2 (Homo sapiens) (UniProt P13500)
Kind of assay: BSK_KF3CT_MCP1: BioMAP Diversity Plus: KF3CT Assay for Monocyte Chemoattractant Protein 1 (MCP1/CCL2) Biomarker Activity (AID 2283073). Conditions: primary human keratinocytes with fibroblasts; actives raise or lower the signal. The procedure, abridged: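 Human keratinocyte–foreskin fibroblast co-culture; MCP-1 measured by ELISA 24 h after dosing. Bidirectional fit vs DMSO; cytotoxicity tracked by SRB total protein in parallel cultures.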

Read-out in assay [2]: Matrix Metallopeptidase 9 (MMP9), MMP9 (gene 4318)
Nature of the assay: BSK_KF3CT_MMP9: BioMAP Diversity Plus: KF3CT Assay for Matrix Metallopeptidase 9 (MMP9) Biomarker Activity (AID 2283074).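 On AC50: MMP9 protein level quantified by ELISA in the co-culture.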 As to conditions: primary human keratinocytes with fibroblasts; actives raise or lower the signal. The procedure, abridged:
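Human keratinocyte/foreskin fibroblast co-culture; compound added; 24 h; MMP-9 by ELISA; bidirectional fit vs DMSO baseline.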

Read-out in assay [3]: urokinase plasminogen activator (uPA), PLAU (gene 5328)
Nature of the assay: BSK_KF3CT_uPA: BioMAP Diversity Plus: KF3CT Assay for urokinase plasminogen activator (uPA) Biomarker Activity (AID 2283075). Conditions: primary human keratinocytes with fibroblasts; actives raise or lower the signal. The procedure, abridged: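 ELISA readout of uPA, analyzed for signal gain or loss relative to DMSO, from a human primary keratinocyte–foreskin fibroblast co-culture measured 24 h after chemical treatment.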

Read-out in assay [4]: CD40, CD40 (gene 958)
Nature of the assay: BSK_LPS_CD40: BioMAP Diversity Plus: LPS Assay for CD40 Biomarker Activity (AID 2283076). Conditions: primary human HUVEC with PBMC; actives raise or lower the signal. The procedure, abridged:
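HUVEC plus PBMC co-culture stimulated with LPS; CD40 quantified by ELISA 24 h after compound dosing. Fitting was bidirectional relative to DMSO. SRB staining of parallel cultures flagged overt cytotoxicity.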

Read-out in assay [5]: E-selectin (Homo sapiens) (UniProt P16581)
Kind of assay: BSK_LPS_Eselectin: BioMAP Diversity Plus: LPS Assay for Eselectin Biomarker Activity (AID 2283077). Conditions: primary human HUVEC with PBMC; actives raise or lower the signal. The procedure, abridged: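 Human umbilical vein endothelial cells co-cultured with PBMC under LPS stimulation; cell-surface E-selectin measured by ELISA 24 h after dosing. Change in either direction versus DMSO, with SRB total-protein staining in parallel cultures for cytotoxicity.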

Read-out in assay [6]: Interleukin-8 (IL8), CXCL8 (gene 3576)
Kind of assay: BSK_LPS_IL8: BioMAP Diversity Plus: LPS Assay for Interleukin-8 (IL8) Biomarker Activity (AID 2283078). Conditions: primary human HUVEC with PBMC; actives raise or lower the signal. Put shortly: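 Human umbilical vein endothelial cells co-cultured with PBMC, LPS-stimulated, exposed to compound for 24 h. IL-8 quantified by ELISA; fitted in both directions against DMSO, with SRB total-protein staining of parallel cultures for cytotoxicity.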

Assay [7] can be described thus: BSK_LPS_SRB: Viability Assessment in the BioMAP Diversity Plus: LPS Assay (AID 2283079).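 Further: total protein by sulforhodamine B absorbance as a cytotoxicity measure; measured one day after compound addition; fitted in both directions against DMSO so loss or gain of signal counts.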 As to conditions: primary human HUVEC with PBMC. The procedure, abridged: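 Co-culture of human umbilical vein endothelial cells and PBMC, read 24 h after dosing. Total protein by 0.1% SRB staining after 10% TCA fixation, absorbance at 560 nm; bidirectional fit against DMSO.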

Read-out in assay [8]: Interleukin-1 alpha (IL1a), IL1A (gene 3552)
Nature of the assay: BSK_LPS_IL1a: BioMAP Diversity Plus: LPS Assay for Interleukin-1 alpha (IL1a) Biomarker Activity (AID 2283080). As to conditions: primary human HUVEC with PBMC; actives raise or lower the signal. The procedure, abridged:
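Human umbilical vein endothelial cells co-cultured with PBMC and stimulated with LPS; IL-1a measured by ELISA 24 h after dosing. Bidirectional fitting against DMSO; cytotoxicity checked by SRB staining in parallel cultures.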

Read-out in assay [9]: Monocyte Chemoattractant Protein-1 (MCP1), CCL2 (gene 6347)
Nature of the assay: BSK_LPS_MCP1: BioMAP Diversity Plus: LPS Assay for Monocyte Chemoattractant Protein-1 (MCP1) Biomarker Activity (AID 2283081).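 On AC50: secreted MCP-1 protein quantified by ELISA in culture supernatant.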 Conditions: primary human HUVEC with PBMC; actives raise or lower the signal. The procedure, abridged: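 Human umbilical vein endothelial cells co-cultured with PBMC, LPS-stimulated; secreted MCP-1 measured by ELISA 24 h after compound addition. Bidirectional curve fitting against DMSO baseline; SRB total-protein staining in parallel cultures for cytotoxicity.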

Assay [10] can be described thus: BSK_LPS_PGE2: BioMAP Diversity Plus: LPS Assay for Prostaglandin E2 (PGE2) Biomarker Activity (AID 2283082).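 On AC50: secreted prostaglandin E2 measured by ELISA in LPS-stimulated co-culture.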 Conditions: primary human HUVEC with PBMC; actives raise or lower the signal. The procedure, abridged:
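Endpoint derived from bidirectional curve fitting versus DMSO of ELISA-measured PGE2 in LPS-stimulated human primary vascular co-culture (HUVEC with PBMC) harvested at 24 h.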

Read-out in assay [11]: Macrophage colony-stimulating factor (MCSF), CSF1 (gene 1435)
Nature of the assay: BSK_LPS_MCSF: BioMAP Diversity Plus: LPS Assay for Macrophage colony-stimulating factor (MCSF) Biomarker Activity (AID 2283083). Conditions: primary human HUVEC with PBMC; actives raise or lower the signal. Put shortly:
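HUVEC–PBMC co-culture, M-CSF measured by ELISA 24 h after chemical dosing. Fitted in both directions relative to DMSO as negative control; overt cytotoxicity assessed by SRB total-protein staining in parallel cultures.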

Read-out in assay [12]: Tissue Factor, F3 (gene 2152)
Nature of the assay: BSK_LPS_TissueFactor: BioMAP Diversity Plus: LPS Assay for Tissue Factor Biomarker Activity (AID 2283084). As to conditions: primary human HUVEC with PBMC; actives raise or lower the signal. The procedure, abridged: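 Human umbilical vein endothelial cells co-cultured with PBMC were dosed with compound. Cell-surface CD142 was measured by ELISA 24 h later. Activity was fitted bidirectionally against DMSO, with SRB total-protein staining in parallel cultures for cytotoxicity.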

Read-out in assay [13]: Tumor necrosis factor (Homo sapiens) (UniProt P01375)
Kind of assay: BSK_LPS_TNFa: BioMAP Diversity Plus: LPS Assay for Tumour Necrosis Factor alpha (TNFa) Biomarker Activity (AID 2283085). As to conditions: primary human HUVEC with PBMC; actives raise or lower the signal. Put shortly: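 Primary human vascular co-culture of HUVEC and PBMC; TNFa ELISA 24 h after treatment, analysed as increase or decrease relative to DMSO control.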

Read-out in assay [14]: Vascular cell adhesion molecule 1 (VCAM1), VCAM1 (gene 7412)
Nature of the assay: BSK_LPS_VCAM1: BioMAP Diversity Plus: LPS Assay for Vascular cell adhesion molecule 1 (VCAM1) Biomarker Activity (AID 2283086). Conditions: primary human HUVEC with PBMC; actives raise or lower the signal. Put shortly: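 Primary human vascular co-culture (umbilical vein endothelium plus PBMC) stimulated with LPS received chemical; 24 h later VCAM-1 was read by ELISA. Overt cytotoxicity was assessed by sulforhodamine B staining of parallel cultures at the same time point.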

Read-out in a further assay: CD38, CD38 (gene 952)
Nature of the assay: BSK_SAg_CD38: BioMAP Diversity Plus: SAg Assay for CD38 Biomarker Activity (AID 2283087). Conditions: primary human HUVEC with PBMC; actives raise or lower the signal. Put shortly: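 Fluorescence ELISA of cell-surface CD38 served as the read-out, with either increase or decrease fitted against DMSO controls. Cells were a human umbilical vein endothelium plus PBMC co-culture under SEB/TSST-1 stimulation, measured 24 h after dosing.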

Read-out in assay [15]: CD40, CD40 (gene 958)
Kind of assay: BSK_SAg_CD40: BioMAP Diversity Plus: SAg Assay for CD40 Biomarker Activity (AID 2283088). Conditions: primary human HUVEC with PBMC; actives raise or lower the signal. The procedure, abridged:
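HUVEC plus PBMC co-culture, superantigen-activated, with CD40 read by ELISA 24 h after dosing. Curves fitted in both directions against DMSO. Overt cytotoxicity checked by parallel SRB total-protein staining.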

Read-out in the next assay: CD69, CD69 (gene 969)
Nature of the assay: BSK_SAg_CD69: BioMAP Diversity Plus: SAg Assay for CD69 Biomarker Activity (AID 2283089).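 Further: cell surface CD69 protein quantified by ELISA with fluorescence detection.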 Conditions: primary human HUVEC with PBMC; actives raise or lower the signal. The procedure, abridged:
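Endothelial/PBMC co-culture; chemical added; 24 h incubation; CD69 ELISA with fluorescence detection; bidirectional fit vs DMSO.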

Read-out in assay [16]: Monocyte Chemoattractant Protein-1 (MCP1), CCL2 (gene 6347)
Nature of the assay: BSK_SAg_MCP1: BioMAP Diversity Plus: SAg Assay for Monocyte Chemoattractant Protein-1 (MCP1) Biomarker Activity (AID 2283090). As to conditions: primary human HUVEC with PBMC; actives raise or lower the signal. Put shortly:
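MCP-1 levels in the endothelial–PBMC SAg co-culture were quantified by ELISA at 24 h post-dosing; both increases and decreases versus DMSO scored. Cytotoxicity monitored by SRB total protein in parallel cultures.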

Read-out in assay [17]: Monokine induced gamma interferon (MIG), CXCL9 (gene 4283)
Nature of the assay: BSK_SAg_MIG: BioMAP Diversity Plus: SAg Assay for Monokine induced gamma interferon (MIG) Biomarker Activity (AID 2283092). As to conditions: primary human HUVEC with PBMC; actives raise or lower the signal. The procedure, abridged:
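Measures CXCL9 protein by ELISA in a human vascular primary-cell co-culture (umbilical vein endothelium with PBMC) 24 h after chemical addition. Activity is scored up or down from the DMSO control.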

One may read the AC50 as the midpoint of the concentration-response curve, whichever way the signal moves.

Activity calls are given as the source filed them. How the source made its calls: active means hit-call score of the fitted dose curve at least 0.9, where 1 is the maximum; inactive means score below 0.9.

Sequence of E-selectin (Homo sapiens) (P16581 whole entry, looked up): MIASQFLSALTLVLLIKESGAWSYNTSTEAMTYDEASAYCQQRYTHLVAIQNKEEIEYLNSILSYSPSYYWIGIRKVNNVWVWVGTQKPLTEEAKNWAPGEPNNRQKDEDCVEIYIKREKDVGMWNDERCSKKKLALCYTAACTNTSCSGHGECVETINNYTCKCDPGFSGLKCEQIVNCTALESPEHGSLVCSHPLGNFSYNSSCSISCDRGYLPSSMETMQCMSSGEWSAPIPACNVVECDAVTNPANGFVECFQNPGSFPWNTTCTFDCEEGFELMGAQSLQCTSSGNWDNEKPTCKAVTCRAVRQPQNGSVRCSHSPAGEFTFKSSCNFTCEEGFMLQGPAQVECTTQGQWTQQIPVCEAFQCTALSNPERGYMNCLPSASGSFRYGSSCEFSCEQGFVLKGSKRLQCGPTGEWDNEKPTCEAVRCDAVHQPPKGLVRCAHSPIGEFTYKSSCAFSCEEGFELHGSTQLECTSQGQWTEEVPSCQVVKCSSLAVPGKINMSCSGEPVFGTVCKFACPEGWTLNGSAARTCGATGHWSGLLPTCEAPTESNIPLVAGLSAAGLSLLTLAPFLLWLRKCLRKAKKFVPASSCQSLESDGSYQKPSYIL
Sequence of Tumor necrosis factor (Homo sapiens) (P01375 whole entry, looked up): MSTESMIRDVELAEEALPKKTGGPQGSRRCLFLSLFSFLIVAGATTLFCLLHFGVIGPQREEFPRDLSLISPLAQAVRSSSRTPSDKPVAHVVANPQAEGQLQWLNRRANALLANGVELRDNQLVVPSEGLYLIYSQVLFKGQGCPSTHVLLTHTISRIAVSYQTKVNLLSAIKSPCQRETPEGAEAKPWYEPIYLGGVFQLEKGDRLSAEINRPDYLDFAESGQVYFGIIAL

On to `C(=NC1CCCCC1)=NC1CCCCC1`, for which the AC50 is 29.4 µM (active) in [1]; 12.6 µM (active) in [2]; 28.8 µM (active) in assay [3]; 27.4 µM (active) with CD40, CD40 (gene 958) [4]; 34.9 µM (active) in assay [5]; 30.9 µM (active) in [6]. Also, the AC50 in assay [7] was 32.8 µM (active); in assay [8], 29.4 µM (active); in [9], 30 µM (active); in assay [11] it was 20 µM (active); in [12], 34.8 µM (active); in assay [13], 35.1 µM (active). Besides, the AC50 is 30.4 µM (active) in assay [14]; 14.1 µM (active) with CD38, CD38 (gene 952); 17.3 µM (active) in the assay with CD40, CD40 (gene 958) [15]; 7.97 µM (active) with CD69, CD69 (gene 969); 19.3 µM (active) in [16]; 12.6 µM (active) in assay [17]. Besides, the outcome in [10] was inactive.

For `COP(=S)(OC)Oc1ccc(Sc2ccc(OP(=S)(OC)OC)cc2)cc1`, the result in assay [1], in assay [3], in [5], in assay [12], in assay [13] and in assay [14] was inactive. In [17], the result was inactive. Further, the concentration at half-maximal activity (AC50) was 10.4 µM (active) in [2]; 20 µM (active) with CD40, CD40 (gene 958) [4]; 3.97 µM (active) in assay [6]; 13.7 µM (active) in assay [7]; 31 µM (active) in assay [8]; 12.5 µM (active) in assay [9]. The AC50 in assay [10] is 9.58 µM (active); in assay [11], 20 µM (active); with CD38, CD38 (gene 952), 14.5 µM (active); in the assay with CD40, CD40 (gene 958) [15] it was 14.8 µM (active); in the assay with CD69, CD69 (gene 969), 13.6 µM (active); in [16], 26.9 µM (active).

Take `ClC1=C(Cl)[C@]2(Cl)[C@H]3[C@H]([C@H]4C=C[C@H]3C4)[C@@]1(Cl)C2(Cl)Cl`: the outcome in assay [1] is “inactive”; in assay [2], “inactive”; in assay [3], “inactive”; with CD40, CD40 (gene 958) [4], “inactive”; in [5], “inactive”; in assay [8], “inactive”. In addition, the result in assay [9], in [11], in assay [12], in assay [14], in assay [16] and in [17] was inactive. The concentration at half-maximal activity (AC50) in assay [6] is 0.16 µM (active); in assay [7] it was 5.73 µM (active); in assay [10], 0.142 µM (active); in [13], 0.296 µM (active); in the assay with CD38, CD38 (gene 952) it was 4.55 µM (active); in the assay with CD40, CD40 (gene 958) [15] it was 4.46 µM (active).

(Values after PubChem BioAssay (EPA / NIEHS).)
